This note sets out measurements from PubChem BioAssay (NCATS).

SMILES strings stand for the structures. Results filed as inconclusive are left out. A call without a number means that no potency is given here. Active and inactive are the calls of the source. The call rests on the fitted dose curve; in most records, active means well fitted inhibition curve with a large enough effect; inconclusive means small, poorly fitted or top-dose-only effect; inactive means no such curve, though single readings can be large or run the other way.

This test has as its system Zika virus NS2B-NS3 protease (linked construct). Description: Primary screen NINDS Rhodamine qHTS for Zika virus inhibitors (AID 1347160). Further: nearly all actives have a fitted effect of over 55% in size. The note with it: purified NS2B-NS3 protease, Rhodamine110 substrate fluorescence; series mostly up to 57.1 µM. The essentials:
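In 10 mM Tris-HCl pH 8.0 containing 0.01% Tween 20, linked NS2B-NS3 protease (25 nM final) is exposed to test compounds for 15 min. Cleavage of 1.5 microM Rhodamine110 substrate is tracked by fluorescence over 15 min.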
(In general: qHTS replaces the single test concentration by a dilution series.)
Take `Cc1ccc(OC[C@H](O)[C@H](C)NC(C)C)c2c1CCC2`: the Potency entry was “inactive”.

For `CC(=O)O[C@@H]1CC2C(C)(C)C(=O)C=C[C@]2(C)C2CC[C@@]3(C)[C@H](c4ccoc4)OC(=O)[C@H]4O[C@]43[C@@]21C` (some centres undefined), the Potency entry was “inactive”.

For `C/C(=C\Cc1c(O)c(Cl)c(C)c(C=O)c1O)CC/C=C(\C)[C@H]1CC(=O)C(C)(C)O1`, the Potency result is “inactive”.

`C/C=C(\C)C(=O)O[C@H]1C=C(CO)C(=O)[C@H](OC(C)=O)[C@H]1C(C)C`: the Potency entry was “inactive”.
